About 460 (0.13%) of roughly 360,000 compounds were called active. The sample holds actives, similar compounds and a random draw of the others, so the mix is not that of the screen.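 The calls were made as follows: active = inhibition above the mean inhibition of all tested compounds plus 3 SD (cut at about 73% in these data); inactive = the rest.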
Biological target: Nuclear receptor subfamily 5 group A member 2 (Homo sapiens) (UniProt O00482)
Assay: LRH-1 (NR5A2) inverse agonists, primary screen, cell-based, luminescence, HEK293T, StAR-luciferase reporter (AID 602396);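 also: 0% = DMSO wells and 100% = reporter-only cells lacking LRH-1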
Conditions: LRH-1 transfected, 24 h, at 3.6 µM, hits give high values

Nuclear receptor subfamily 5 group A member 2 (Homo sapiens), sequence (O00482 whole entry, looked up): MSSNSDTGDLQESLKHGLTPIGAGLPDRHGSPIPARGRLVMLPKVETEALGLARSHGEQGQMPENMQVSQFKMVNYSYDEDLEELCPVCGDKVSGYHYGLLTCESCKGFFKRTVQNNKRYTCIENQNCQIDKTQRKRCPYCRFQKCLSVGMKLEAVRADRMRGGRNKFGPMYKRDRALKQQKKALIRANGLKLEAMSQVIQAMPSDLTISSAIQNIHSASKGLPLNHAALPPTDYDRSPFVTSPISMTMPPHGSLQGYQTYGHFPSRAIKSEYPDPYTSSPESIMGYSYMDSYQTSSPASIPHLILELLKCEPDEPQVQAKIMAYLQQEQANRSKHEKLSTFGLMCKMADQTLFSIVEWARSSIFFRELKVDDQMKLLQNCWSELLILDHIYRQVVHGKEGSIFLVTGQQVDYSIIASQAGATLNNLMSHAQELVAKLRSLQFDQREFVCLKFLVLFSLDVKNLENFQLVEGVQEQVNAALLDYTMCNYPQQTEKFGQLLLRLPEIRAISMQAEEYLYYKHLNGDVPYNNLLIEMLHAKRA

| Compound | inhibition |
| --- | --- |
| CC1(C)CC(=O)C=C(c2ccc3ncccc3c2)C1 | 47.8% (inactive) |
| CC(=O)N1CCC(C(=O)OCc2ccc(Cl)cc2)(c2ccccc2)CC1 | -12.7% (inactive) |
| Cc1cc(=O)cc(C)[nH]1 | 3.47% (inactive) |
| Cc1ccccc1/[N+]([O-])=C/c1ccncc1 | 13% (inactive) |
| COc1ccc(C2(C)ON(c3ccccc3C(F)(F)F)C2=O)cc1 (stereo unspecified) | -1.81% (inactive) |
| Cc1c(Cl)cnc(NC(=O)COC(=O)C2CCCC2)c1Cl | 1.2% (inactive) |
| CCOC(=O)c1sc(N(Cc2ccccc2)C(=O)CN2C(=O)CN(C)C2=O)nc1C | -6.11% (inactive) |
| COC(=O)c1ccc(CSc2ccc(S(=O)(=O)N3CCCCC3)cn2)cc1 | 0.83% (inactive) |
| Cn1c(=O)c2c(nc(OCc3cccnc3)n2Cc2ccccc2)n(C)c1=O | -21.8% (inactive) |
| Cc1ccc(C(=O)COC(=O)CCN2C(=O)C3C4CC(C(Br)C4Br)C3C2=O)cc1 (stereo unspecified) | -1.24% (inactive) |
| CCOc1ccc(N2CC(C(=O)N/N=C/c3sccc3C)CC2=O)cc1 (stereo unspecified) | 3.97% (inactive) |
| COc1ccc2c(c1)c(=Cc1ccc(N(C)C)cc1)c1cc(-c3ccccc3)[n+](C)n12 | 91.5% (active) |
| CCOc1ccc(NS(=O)(=O)c2cc(C)c(C)cc2C)cc1 | 0.32% (inactive) |
| O=C(CC(O)(C(F)(F)F)C(F)(F)F)Nc1ccc(Cl)c(Cl)c1 | 100% (active) |
| CC[C@H](C)[C@@H](C(=O)N1CCNCC1)n1cc([C@@H](N)Cc2ccc(O)cc2)nn1 | 5.8% (inactive) |
| Cn1cnc(S(=O)(=O)N2C[C@@H](O)COC[C@@H]3O[C@H](CC(=O)NC4CCC4)CC[C@H]32)c1 | -18.2% (inactive) |
| COc1cccc2c1C(=O)c1c(O)c3c(c(O)c1C2=O)CC(O)(C(C)=NNC(=O)c1ccc(Cl)c(Cl)c1)CC3OC1CC(N)C(O)C(C)O1 (stereo unspecified) | 95.6% (active) |
| CCOC1CCCCC1NS(=O)(=O)c1ccc(Cl)cc1 (stereo unspecified) | 5.98% (inactive) |
| O=C(O)C(NS(=O)(=O)c1cccc2nsnc12)c1ccccc1 (stereo unspecified) | -4.31% (inactive) |
| CCCCCN(C(=O)NC(=O)Nc1cccc(C)c1C)S(C)(=O)=O | -7.26% (inactive) |
| OCCCNc1nccc(-c2cc(Nc3cccc(Cl)c3)ncn2)n1 | 96.8% (active) |
| Cc1cccc(C(=O)C(O)(c2ccccc2)C2CCCCC2=O)c1 (stereo unspecified) | -15.3% (inactive) |
| CCS(=O)(=O)Nc1cc(C(=O)OC)ccc1C(=O)OC | 7.66% (inactive) |

| Compound | inhibition |
| --- | --- |
| CCCCCCCC[n+]1cccc(C(=O)N2c3c(nc(N)[nH]c3=O)NC(C)C2C)c1 (stereo unspecified) | 4.18% (inactive) |
| Cc1ccc(C)c(S(=O)(=O)Nc2cc(C)on2)c1 | 13.7% (inactive) |
| Cc1noc(C)c1NC(=O)Nc1cccc2c1O[C@H](CN(C)S(=O)(=O)c1c(C)noc1C)[C@@H](C)CN([C@H](C)CO)C2=O | -28.3% (inactive) |
| CCNC(=O)NNC(=O)C1CC(c2cccs2)=NO1 (stereo unspecified) | 19.8% (inactive) |
| CC1(C)CC(N2CCN(C(c3ccccc3)c3ccccc3)CC2)=CC(=[N+]2CCCCC2)C1 | 91.7% (active) |
| COC(=O)Cc1cnc(NC(=O)CSc2nc(C(C)C)cc(=O)[nH]2)s1 | 7.32% (inactive) |
| COc1ccc(SC[C@H](Cc2ccccc2)N2CCN(CCc3ccccc3)CCC2=O)cc1 | -6.85% (inactive) |
| Nc1nc(SCC(=O)NNc2c(Cl)cc(Cl)cc2Cl)n[nH]1 | 14.2% (inactive) |
| CC(C)c1ccc(NC(=O)C2CCCN(S(=O)(=O)c3cccnc3)C2)cc1 (stereo unspecified) | -1.1% (inactive) |
| CCc1ccc2[nH]c(=O)c(Cc3ccccc3)c(O)c2c1 | 10.4% (inactive) |
| O=C(c1cc2ccccc2o1)N1CCN(S(=O)(=O)c2ccc(Cl)s2)CC1 | -4.99% (inactive) |
| COC1(C2=NCCN2)COc2ccccc2O1 (stereo unspecified) | 15.1% (inactive) |
| Cc1cc(NC(=O)CS(=O)(=O)c2cn(C)c3ccccc23)no1 | -3.59% (inactive) |
| C=CCc1cc(S(=O)(=O)c2ccc(O)c(CC=C)c2)ccc1O | 11.4% (inactive) |
| COc1ccc(NC(=O)/C(Cl)=C(/Cl)S(=O)Cc2ccc(C)cc2)cn1 (stereo unspecified) | 87.2% (active) |
| O=C(Nc1ccc2c(c1)OCCO2)C(c1ccc(F)cc1)N1CCCCC1 (stereo unspecified) | 4.16% (inactive) |
| CCc1c(O)cc2n(c1=O)-c1ccccc1C2(C)C | 6.01% (inactive) |
| CN(C)S(=O)(=O)c1ccc(Oc2ccc(S(=O)(=O)N(C)C)cc2)cc1 | 26% (inactive) |
| NS(=O)(=O)c1ccc(NC(=O)/C=C/c2ccccc2Cl)cc1 | -11.9% (inactive) |
| COC(=O)c1cn(C)c2ccc(S(=O)(=O)N3CC(C)CC(C)C3)cc2c1=O (stereo unspecified) | -9.25% (inactive) |
| CCn1ccnc1CN1CCCC(C(=O)c2ccc3c4c(cccc24)CC3)C1 (stereo unspecified) | 4.32% (inactive) |
| O=C(Nc1cccc(S(=O)(=O)N2CCCC2)c1)c1cncc(Br)c1 | -0.97% (inactive) |
| COCCn1c(C)cc(C(=O)COC(=O)CNC(=O)c2ccco2)c1C | 5.6% (inactive) |

| Compound | inhibition |
| --- | --- |
| CCNS(=O)(=O)c1ccc(CCC(=O)N2CCN(c3cc(Cl)ccc3C)CC2)cc1 | -4.58% (inactive) |
| COc1ccc(C)cc1NC(=O)CSc1cccc[n+]1[O-] | -14.4% (inactive) |
| CCC1=NN(C(=O)Cc2ccc([N+](=O)[O-])cc2)C(O)(c2ccc(Br)cc2)C1 (stereo unspecified) | -7.24% (inactive) |
| Cc1nn(-c2ccccc2)c2c1C(=O)NC(=O)C(C)(C)C2 | 10.2% (inactive) |
| CC(=O)Nc1ccc(NC(=O)CSc2nnnn2-c2ccccc2F)cc1 | 3.27% (inactive) |
| Cc1cnc(C(=O)Oc2cccc(Cl)c2Cl)cn1 | 10.5% (inactive) |
| Cc1ccc(/C=C/C(=O)OCC(=O)Nc2cccnc2Cl)cc1 | -17.1% (inactive) |
| CC(C)(C)c1ccc(Oc2ccc(N)cc2)cc1 | 80.6% (active) |
| Cc1cn([C@H]2C[C@H](O)[C@@H](CNC(=O)[C@H](N)Cc3cccnc3)O2)c(=O)[nH]c1=O | 2.03% (inactive) |
| OCC(O)CN(c1ccccc1)c1ccccc1 (stereo unspecified) | 9.64% (inactive) |
| COCCNC(=O)C1CCN(S(=O)(=O)c2ccc3c(c2)OCCO3)CC1 | 8.61% (inactive) |
| CC(c1cccnc1)N(CCN(C)C)C(=O)Nc1ccc(Cl)c(Cl)c1 (stereo unspecified) | -1.18% (inactive) |
| O=C(Nc1ccc(Cl)c(Cl)c1)N1CC=C(c2ccccc2)CC1 | -22.6% (inactive) |
| COc1ccc(Cl)cc1NS(=O)(=O)c1cccc(C(=O)NCC2CCCO2)c1 (stereo unspecified) | 10.9% (inactive) |
| Cc1cc(C)cc(NS(=O)(=O)c2ccc(Oc3ncc(C(F)(F)F)cc3Cl)cc2)c1 | 3.47% (inactive) |
| COc1ncnc2c1N=C1CC(C)(C)CC(N)=C1S2 | 22.7% (inactive) |
| COc1ccc(C2CC(=O)Oc3ccc(C(C)(C)C)cc32)cc1 (stereo unspecified) | 21.2% (inactive) |
| CCCCn1c(=S)[nH]c2ncccc2c1=O | 0.69% (inactive) |
| CN(CCc1ccccn1)C(=O)c1ccc(OC2CCN(Cc3ccccn3)CC2)cc1 | -11.4% (inactive) |
| CCN(C(=O)COC(=O)CCC(=O)c1cccs1)C1CCCCC1 | 4.1% (inactive) |
| O=C(O)COc1nsnc1N1CCOCC1 | -2.76% (inactive) |
| CCCNC(=O)C1(C)CCCN(C(=O)c2cccc(OC(C)=O)c2C)C1 (stereo unspecified) | -0.02% (inactive) |
| O=C(CN1CCN(S(=O)(=O)c2ccc3ccccc3c2)CC1)NC(=O)NC1CCCCC1 | 14.8% (inactive) |

| Compound | inhibition |
| --- | --- |
| O=C(O)C1=C(C(=O)O)C2CCC1C2 | -20.2% (inactive) |
| O=C(NCCCn1ccnc1)C(=O)c1cn(CC(=O)N2CCCCCC2)c2ccccc12 | 9.94% (inactive) |
| O=C(NCCOc1cccnc1)c1ccc(OC2CCN(Cc3ccccn3)CC2)cc1 | 90.4% (active) |
| O=C(O)c1ccccc1C(=O)NC1=NN(c2ccccc2)CC1 | -6.24% (inactive) |
| COC(=O)C(C(=O)Nc1cccc(Cl)c1C)C1CCCC1 (stereo unspecified) | 1.94% (inactive) |
| N/C(=N\S(=O)(=O)c1cc(C(F)(F)F)cc(C(F)(F)F)c1)c1cccs1 | 10.3% (inactive) |
| Cn1cc(CNC(=O)c2ccc(OC3CCN(Cc4ccccn4)CC3)cc2)cn1 | 16.2% (inactive) |
| O=C(COC(=O)Cc1ccc(Br)cc1)Nc1c(F)c(F)c(F)c(F)c1F | 1.54% (inactive) |
| Cc1cc(C(=O)NNC(=O)CCC2CCCCC2)c(C)o1 | 2.29% (inactive) |
| C/C=C/C(=O)Nc1ccc(N2CCN(c3ccc(C(F)(F)F)cn3)CC2)nc1 | -9.09% (inactive) |
| CC(C)CCC(=O)Nc1cc(S(=O)(=O)N2CCOCC2)ccc1N1CCCC1 | 6.05% (inactive) |
| CC[C@@H]1CC2=C(C(=O)OC(C)(C)O2)[C@@H](CC)O1 | 13.2% (inactive) |
| Cc1nc(COc2cc3oc(=O)cc(C)c3cc2Cl)cs1 | -10.4% (inactive) |
| O=C(COC(=O)c1ncc(Cl)c(Cl)c1Cl)NCc1cccs1 | -2.02% (inactive) |
| CC(=O)NS(=O)(=O)c1ccc2c(c1)Cc1cc(S(=O)(=O)NC(C)=O)ccc1-2 | 9.84% (inactive) |
| COc1ccc(N2C(=O)C(O)C2c2ccc(C)cc2)cc1 (stereo unspecified) | -10% (inactive) |
| CCOc1ccc(CCNC(=O)COC(=O)c2ccc(C)c(S(=O)(=O)N3CCOCC3)c2)cc1OCC | -2.87% (inactive) |
| Cc1ccsc1C(=O)OCC(=O)c1cc(C)n(CC2CCCO2)c1C (stereo unspecified) | 80.7% (active) |
| CCCn1c(C)cc(C(=O)COC(=O)c2c(C)nn(-c3ccccc3)c2C)c1C | 7.52% (inactive) |
| CN(C)CCCn1c(N)c(C#N)c2nc(C#N)c(C#N)nc21 | -20% (inactive) |
| CC(=O)c1cnc(SCC(=O)O)nc1C | -8.72% (inactive) |
| CN(C)S(=O)(=O)c1ccc(N2CCCC2)c(C(=O)Nc2cccc(F)c2)c1 | 8.36% (inactive) |

Source: PubChem BioAssay AID602396 (The Scripps Research Institute Molecular Screening Center, 2012)
